In PubChem BioAssay AID1626 (SRMLSC, 2009):
The whole screen tested about 220,000 compounds, of which about 2,000 (0.91%) were called active. Inconclusive results (about 2%) are left out. Cut-off read from the data, not from the text of the source: inconclusive = inhibition above about 80% without an active follow-up result; inactive = below that; test concentration not stated here. A selection follows. Measured potencies and affinities stand elsewhere.

Experiment: M. tuberculosis H37Rv growth inhibitors, H37Rv strain (AID 1626);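 note: bacteria incubated seven days before Alamar blue readout; 0% = bacteria only wells and 100% = bacteria with antibiotic wells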
Settings: stronger effect = higher value, concentration not given here
In the case of `Nc1ccc2oc3ccc(N)cc3c(=O)c2c1`, the inhibition is reported as 3.5% (inactive). In the case of `O=[N+]([O-])c1ccc2c(c1)oc1ccccc12`, the inhibition is reported as -1.07% (inactive). For `Cc1cc(NC(=O)c2ccc3c(c2)C(=O)N(CC(C)C)C3=O)no1`, the inhibition was 1.19% (inactive). With `COc1ccc(-c2noc(CSc3nnc(CCc4ccccc4)n3-c3ccccc3)n2)cc1OC` the inhibition was 6.96% (inactive). With `Fc1cccc(COc2ccccc2CNc2ccccc2)c1` the inhibition was 15.2% (inactive). For `CCOc1ccccc1CNc1ccc(O)cc1`, the inhibition was -6.88% (inactive). For `COc1ccc(-n2nnnc2SCC(=O)Nc2nc3c(s2)CCCC3)cc1`, the inhibition was -4.11% (inactive). With `COc1ccc(C(=O)NCCN2C(=O)S/C(=C\c3cccnc3)C2=O)c(OC)c1OC` the inhibition was 8.22% (inactive). In the case of `Cc1n[nH]c(C)c1CCCOc1ccccc1`, the inhibition is reported as -17.6% (inactive). In the case of `Cc1cccc(OCCCc2c(C)n[nH]c2C)c1`, the inhibition is reported as 1.52% (inactive). With `Cc1ccccc1OCCCc1c(C)n[nH]c1C` the inhibition was 33% (inactive). With `Cc1cccc(C)c1OCCCCc1c(C)n[nH]c1C` the inhibition was 78.5% (inactive). In the case of `Cc1n[nH]c(C)c1CCOc1ccc(C(C)C)cc1`, the inhibition is reported as -3.37% (inactive). With `Cc1n[nH]c(C)c1CCCCOc1ccccc1` the inhibition was -2.76% (inactive). For `Cc1nc(NC(=O)COC(=O)c2ccc(S(=O)(=O)N3CCc4ccccc4C3)cc2)c(Cl)cc1Cl`, the inhibition was -3.47% (inactive). In the case of `COc1cc(NC(=S)N2CCC(C(O)(c3ccccc3)c3ccccc3)CC2)cc(OC)c1`, the inhibition is reported as 4.64% (inactive). In the case of `COc1ccccc1C(=O)NNC(=O)c1nn(Cc2ccccc2)c(=O)c2ccccc12`, the inhibition is reported as 2.78% (inactive). For `Cc1[nH][nH]c(=O)c1N=Nc1ccc(Cl)cc1`, the inhibition was -0.49% (inactive). In the case of `O=c1cc(CSCc2ccc(Cl)cc2)[nH]c(=O)[nH]1`, the inhibition is reported as 7.09% (inactive). With `COc1cc2c(cc1NC(=O)CSc1nc3ccc(C)cc3[nH]1)oc1ccccc12` the inhibition was 51.1% (inactive). In the case of `COc1cc2c(cc1NC(=O)CSc1ccccc1)oc1ccccc12`, the inhibition is reported as 83% (inactive). With `COc1ccc(-c2cc(C(F)(F)F)n3nc(C(=O)Nc4c(C)n(C)n(-c5ccccc5)c4=O)cc3n2)cc1` the inhibition was 8.28% (inactive). For `CCNc1nc(Cl)nc(NNC(=O)C(C)Oc2ccccc2)n1` (stereo not drawn), the inhibition was 0.39% (inactive). For `CCN(c1ccc(NC(=O)CN2C(=O)NC3(CCOc4ccccc43)C2=O)cc1)C(C)C` (stereo not drawn), the inhibition was -1.8% (inactive). For `N#CCSc1nnc(N)s1`, the inhibition was 8.52% (inactive). With `Nc1c2c(nc3ccccc13)CCC2` the inhibition was 3.36% (inactive). For `Nc1c2c(nc3ccn(-c4ccccc4)c(=O)c13)CCCCC2`, the inhibition was 11.1% (inactive). In the case of `Cc1ccc(CNC(=O)C2CC(c3ccccc3F)=NO2)cc1` (stereo not drawn), the inhibition is reported as 0.74% (inactive).
